From PubChem BioAssay
Active and inactive are the calls of the source. Unless noted, the rule behind the calls is not given here.

Columns and labels:
[1] = HepG2 liver cancer cell viability effects, profiling panel, resazurin fluorescence, 24 h, PK04 Diversity Set (AID 1172); settings: higher = more signal
[2] = basal S. cerevisiae growth modulation, no modifier, primary screen, OD600, strain BY4716, 24 h, basal condition (AID 1173); settings: OD600, 24 h, higher = more signal, called active from +8 up or from −8 down
[3] = MM1S myeloma cell viability, profiling panel, resazurin fluorescence, basal, 24 h, PK04 Diversity Set (AID 1174); settings: higher = more signal, called active from +8 up or from −8 down;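 note: MM1S multiple myeloma cell line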
[4] = target: Dihydroorotate dehydrogenase (quinone), mitochondrial (Plasmodium falciparum (isolate 3D7)) (UniProt Q08210); test: PfDHODH enzyme inhibitors, primary screen, biochemical, C-terminal His tag, absorbance 600 nm (AID 1175); settings: DCIP absorbance 600 nm, higher = more signal, called active from +8 up or from −8 down;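 note: recombinant parasite enzyme with a five histidine tag at its C terminus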
[5] = P. aeruginosa biofilm formation inhibitors, primary screen, strain PAO1, LB-PBS medium, absorbance 600 nm (AID 1176); settings: P. aeruginosa PAO1 growth/biofilm, A600, 12 h; higher = more signal
[6] = S. cerevisiae RM11-1a growth modifiers, primary screen, strain RM11-1a, OD600, basal, 24 h (AID 1177); settings: OD600, 24 h, higher = more signal, called active from +8 up or from −8 down;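 note: cultures grown under basal conditions with no added stressor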
[7] = E. coli acrAB mutant growth effects, primary screen, E. coli filamentation inducers, strain DRC39, OD650, 24 h (AID 1178); settings: higher = more signal, called active from +8 up or from −8 down;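 note: growth measured as culture turbidity by optical density at 650 nm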
[8] = E. coli acrAB mutant growth effects, primary screen, E. coli filamentation inducers, strain DRC39, OD650, 48 h (AID 1179);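 note: screen aims at cell division blockers that make cells filament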; settings: E. coli DRC39 delta-acrAB growth, higher = more signal, called active from +8 up or from −8 down
[9] = RPMI8226 myeloma cell viability, profiling panel, resazurin fluorescence, basal, 24 h, PK04 Diversity Set (AID 1180); settings: higher = more signal;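 note: RPMI8826 multiple myeloma cell line at 5000 cells per well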
[10] = target: E3 ubiquitin-protein ligase XIAP (Homo sapiens) (UniProt P98170); test: XIAP binders, primary screen, biophysical, small-molecule microarray, fluorescence 635 nm (AID 1181); settings: small-molecule microarray binding, higher = more signal;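 note: score merges 667 nm emission and signal to noise over triplicate slides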
[11] = system: XIP peptide (Xip251-270) binding; test: small-molecule binders of XIP peptide, primary screen, biochemical, small-molecule microarray, fluorescence 635/667 nm, 0.1 µg/mL protein (AID 1182); settings: fluorescent protein binding, 635 nm, higher = more signal, called active from +8 up or from −8 down
XIP peptide (Xip251-270) = test: small-molecule binders of XIP peptide, primary screen, biochemical, small-molecule microarray, fluorescence 635/667 nm, 0.5 µg/mL protein (AID 1183); settings: small-molecule microarray binding, fluorescence 635 nm; higher = more signal
[12] = Plasmodium falciparum growth inhibition, primary screen, strain 3D7, DAPI fluorescence, 100 nL (AID 1184);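 note: parasites grown inside human red blood cells in medium with human serum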; settings: P. falciparum 3D7 growth, 3 d, higher = more signal
[13] = target: Homeobox protein Hox-A13 (Mus musculus) (UniProt Q62424); test: inhibitors of HoxA13-DNA binding, primary screen, biochemical, fluorescence polarization, labeled oligonucleotide (AID 1185); settings: 15 min, higher = more signal, called active from +8 up or from −8 down
[14] = inhibitors of hydroxyurea-induced Chk1 phosphorylation, primary screen, imaging, HeLa, phospho-Chk1 antibody, percent positive cells (AID 1186); settings: hydroxyurea-induced phospho-Chk1 immunofluorescence imaging, higher = more signal
[15] = inhibitors of hydroxyurea-induced Chk1 phosphorylation, primary screen, imaging, HeLa, phospho-Chk1 nuclear intensity (AID 1187); settings: hydroxyurea-induced phospho-Chk1 immunofluorescence imaging, higher = more signal

Sequence of E3 ubiquitin-protein ligase XIAP (Homo sapiens) (P98170 whole entry, looked up): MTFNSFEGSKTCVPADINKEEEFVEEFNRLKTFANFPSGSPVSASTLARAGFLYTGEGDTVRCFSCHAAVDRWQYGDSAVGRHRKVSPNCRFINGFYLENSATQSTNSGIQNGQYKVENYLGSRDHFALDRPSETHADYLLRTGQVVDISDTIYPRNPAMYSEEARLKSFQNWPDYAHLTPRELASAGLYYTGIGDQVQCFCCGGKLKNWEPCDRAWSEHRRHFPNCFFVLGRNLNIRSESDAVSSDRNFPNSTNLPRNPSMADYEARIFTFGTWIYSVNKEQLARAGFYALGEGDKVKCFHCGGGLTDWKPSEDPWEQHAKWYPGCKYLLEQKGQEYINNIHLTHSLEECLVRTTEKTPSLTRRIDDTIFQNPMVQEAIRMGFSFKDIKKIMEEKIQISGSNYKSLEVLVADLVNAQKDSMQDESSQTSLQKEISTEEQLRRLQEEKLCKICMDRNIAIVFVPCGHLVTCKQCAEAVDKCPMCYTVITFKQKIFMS
Sequence of Homeobox protein Hox-A13 (Mus musculus) (Q62424 whole entry, looked up): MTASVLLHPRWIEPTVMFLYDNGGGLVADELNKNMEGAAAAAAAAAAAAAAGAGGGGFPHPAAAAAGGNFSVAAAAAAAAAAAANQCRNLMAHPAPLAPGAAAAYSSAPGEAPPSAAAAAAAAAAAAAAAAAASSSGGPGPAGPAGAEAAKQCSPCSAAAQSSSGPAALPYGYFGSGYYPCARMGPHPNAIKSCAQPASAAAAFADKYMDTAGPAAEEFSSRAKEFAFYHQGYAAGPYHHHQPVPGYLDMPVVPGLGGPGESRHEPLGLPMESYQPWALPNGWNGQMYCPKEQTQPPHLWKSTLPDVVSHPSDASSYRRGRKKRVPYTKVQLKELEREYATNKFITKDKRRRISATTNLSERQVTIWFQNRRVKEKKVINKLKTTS
Sequence of Dihydroorotate dehydrogenase (quinone), mitochondrial (Plasmodium falciparum (isolate 3D7)) (Q08210 whole entry, looked up): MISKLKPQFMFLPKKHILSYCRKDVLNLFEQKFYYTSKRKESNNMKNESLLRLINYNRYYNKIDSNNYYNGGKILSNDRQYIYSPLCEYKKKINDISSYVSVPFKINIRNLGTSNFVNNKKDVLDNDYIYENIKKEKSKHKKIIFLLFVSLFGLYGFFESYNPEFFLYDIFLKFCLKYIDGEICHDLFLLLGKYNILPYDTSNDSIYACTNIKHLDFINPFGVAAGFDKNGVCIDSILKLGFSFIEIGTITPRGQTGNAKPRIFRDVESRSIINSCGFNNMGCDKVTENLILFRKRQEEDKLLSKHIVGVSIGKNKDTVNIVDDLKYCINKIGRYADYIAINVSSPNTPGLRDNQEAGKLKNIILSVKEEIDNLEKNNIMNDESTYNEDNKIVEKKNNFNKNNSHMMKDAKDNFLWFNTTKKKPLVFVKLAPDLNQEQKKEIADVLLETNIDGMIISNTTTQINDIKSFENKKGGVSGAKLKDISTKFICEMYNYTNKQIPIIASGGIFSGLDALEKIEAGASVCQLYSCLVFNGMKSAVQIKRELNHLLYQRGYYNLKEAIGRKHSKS

Row | Structure (SMILES) | z-score [1] | z-score [2] | z-score [3] | composite z-score [4] | z-score [5] | z-score [6] | z-score [7] | z-score [8] | z-score [9] | composite z-score [10] | composite z-score [11] | composite z-score (XIP peptide (Xip251-270)) | z-score [12] | z-score [13] | z-score [14] | z-score [15]
1 | C[C@H]1C2=C3C(CC[C@H]4C(OCc5ccc(F)cc5C(F)(F)F)OC[C@](C)([C@@H]34)N(C(=O)OC(C)(C)C)C2)C(CO)C1CO (stereo partly drawn) | -1.49 | 0.964 (inactive) | -2.08 (inactive) | -0.108 (inactive) | 2.31 (inactive) | 1.04 (inactive) | -1.36 (inactive) | -0.895 (inactive) | -1.62 | 0.147 | 0.456 (inactive) | 0.724 | -0.736 | -4.04 (inactive) | 0.491 (inactive) | 0.52 (inactive)
2 | C=C(CCCC)/C(=C/C[C@@H](OC(=O)c1ccncc1)c1cccc(OCCO)c1)c1cnc2ccccc2c1 | 0.0976 | -1.17 (inactive) | -0.369 (inactive) | -2.5 (inactive) | 2.24 (inactive) | 0.264 (inactive) | 0.879 (inactive) | 0.357 (inactive) | 0.0765 | -0.0261 | 0.389 (inactive) | 0.405 | -3.03 | -3.72 (inactive) | -0.403 (inactive) | -0.342 (inactive)
3 | [N-]=[N+]=Nc1ccccc1[C@@H]1OC(c2ccc(OCCCO)cc2)=N[C@]1(CCS(=O)(=O)c1ccccc1)C(=O)NCCN1CCOCC1 | -0.376 | -1.32 (inactive) | -0.195 (inactive) | 0.313 (inactive) | 0.236 (inactive) | -0.309 (inactive) | 0.833 (inactive) | -0.278 (inactive) | -0.659 | -0.34 | 0.691 (inactive) | 0.433 | -2.67 | -3.85 (inactive) | 0.147 (inactive) | 0.222 (inactive)
4 | O=C1OCC=C[C@H]2OC34C=CCN(c5ccc(Cl)cc5)C(=O)[C@H]3N(CCCCCO)C(=O)[C@@H]4[C@@H]12 (stereo partly drawn) | -0.46 | -1.1 (inactive) | -0.338 (inactive) | 0.193 (inactive) | -0.0963 (inactive) | 0.119 (inactive) | 0.602 (inactive) | 0.182 (inactive) | 0.0508 | 0.287 | -0.0492 (inactive) | -0.192 | -0.826 | -3.66 (inactive) | -0.11 (inactive) | -0.281 (inactive)
5 | COCCOC(=O)N1C(=O)[C@@]2(c3cc(C#CC4=CCCCC4)ccc31)[C@H](c1ccccc1OCCO)N1[C@H](c3ccccc3)[C@H](c3ccccc3)OC(=O)[C@H]1[C@@H]2C(=O)N1CCc2cc(OC)c(OC)cc2C1 | -0.605 | 1.46 (inactive) | -0.347 (inactive) | -0.349 (inactive) | 1.92 (inactive) | 2.25 (inactive) | -0.398 (inactive) | 0.425 (inactive) | -0.486 | -0.11 | 3.26 (inactive) | 0.717 | -1.68 | 2.38 (inactive) | 0.0575 (inactive) | 0.139 (inactive)
6 | C[n+]1ccc(CCCO)cc1 | -0.744 | 0.883 (inactive) | -0.255 (inactive) | -4.35 (inactive) | -0.199 (inactive) | 0.684 (inactive) | -1.02 (inactive) | -1.1 (inactive) | -0.551 | 0.769 | 0.955 (inactive) | 1.02 | -1.21 | -2.17 (inactive) | -0.0124 (inactive) | 0.102 (inactive)
7 | O=C1OCC=C[C@H]2OC34C=CCN(Cn5nnc6ccccc65)C(=O)[C@H]3N(CCCCCCO)C(=O)[C@@H]4[C@@H]12 (stereo partly drawn) | -0.214 | -0.344 (inactive) | 0.0473 (inactive) | -1.32 (inactive) | 0.481 (inactive) | -0.91 (inactive) | 0.239 (inactive) | 0.163 (inactive) | -0.134 | 0.233 | -0.231 (inactive) | -0.714 | -0.508 | -4.69 (inactive) | 0.197 (inactive) | 0.521 (inactive)
8 | COc1cc2c(cc1OC)CN(C(=O)[C@H]1[C@@H]3C(=O)O[C@@H](c4ccccc4)[C@@H](c4ccccc4)N3[C@@H](c3ccc(OCCO)cc3)[C@]13C(=O)Nc1ccc(C#CCCO)cc13)CC2 | 0.687 | 2.35 (inactive) | 0.113 (inactive) | 0.129 (inactive) | 1.56 (inactive) | 2.49 (inactive) | -0.321 (inactive) | -0.61 (inactive) | 0.969 | -0.351 | 0.527 (inactive) | 0.692 | -2.06 | 1.96 (inactive) | 0.0312 (inactive) | 0.157 (inactive)
9 | NC(=O)NCC#Cc1ccc2c(c1)[C@]1(C(=O)N2)[C@H](C(=O)O)[C@H]2C(=O)O[C@H](c3ccccc3)[C@H](c3ccccc3)N2[C@@H]1c1ccccc1OCCO | 1.03 | -1.81 (inactive) | 0.837 (inactive) | -0.988 (inactive) | 2.75 (inactive) | -0.888 (inactive) | 0.525 (inactive) | 1.16 (inactive) | 1 | -0.0599 | 0.638 (inactive) | 0.823 | 0.828 | -5.72 (inactive) | -0.0005 (inactive) | 0.287 (inactive)
10 | NCCCCCCNC(=O)[C@@H]1C[C@@H]2C(=O)N3CCC[C@H]3C(=O)N2[C@@H]1c1ccc(O)cc1 | -0.0529 | -0.547 (inactive) | -0.233 (inactive) | -1.18 (inactive) | -0.282 (inactive) | -0.407 (inactive) | -0.188 (inactive) | -0.196 (inactive) | -0.134 | -0.209 | -0.386 (inactive) | 0.664 | 1.42 | -2.07 (inactive) | 0.683 (inactive) | 0.289 (inactive)
11 | O=C1O[C@H](c2ccccc2)[C@H](c2ccccc2)N2[C@H]1[C@@H](C(=O)O)[C@]1(C(=O)Nc3ccccc31)[C@H]2c1ccc(O)cc1 | -0.401 | 0.671 (inactive) | 0.186 (inactive) | -1.66 (inactive) | 1.53 (inactive) | 0.473 (inactive) | 0.293 (inactive) | -0.221 (inactive) | 0.494 | -0.237 | 0.624 (inactive) | 0.212 | -0.0758 | -5.84 (inactive) | 0.0422 (inactive) | -0.426 (inactive)
12 | O=C1c2ccccc2[C@@]2(Cc3ccccc3N(C3CC3)C2=O)[C@H](c2ccc(CO)cc2)N1C1CCCCC1 | -0.319 | 0.979 (inactive) | -0.36 (inactive) | -4.68 (inactive) | 0.264 (inactive) | 1.24 (inactive) | 0.609 (inactive) | 0.106 (inactive) | -0.546 | 0.242 | -0.241 (inactive) | -0.76 | -0.323 | -2.14 (inactive) | 0.353 (inactive) | 0.349 (inactive)
13 | CCCCC(CC)C(O)C1C=CC2C(=O)N(c3ccccc3)C(=O)C2N1Nc1ccc([N+](=O)[O-])cc1 (stereo not drawn) | -0.383 | -0.148 (inactive) | -0.201 (inactive) | 0.41 (inactive) | 0.837 (inactive) | -0.066 (inactive) | -0.948 (inactive) | -0.979 (inactive) | -0.759 | -0.02 | 0.389 (inactive) | 0.624 | 0.0352 | -3.6 (inactive) | 0.332 (inactive) | -0.383 (inactive)
14 | COc1ccc([Si](C)(C)[C@H]2[C@H](CCn3cc(CCO)nn3)O[C@@]3(C(=O)N(Cc4ccc(N5C(=O)c6cccc7cccc5c67)cc4)c4ccccc43)[C@@H]2C)cc1 | -2.42 | 0.0502 (inactive) | -5.99 (inactive) | -1.14 (inactive) | 0.519 (inactive) | 1.66 (inactive) | 0.528 (inactive) | 0.251 (inactive) | -5.65 | 0.0636 | 0.146 (inactive) | 0.625 | -2.28 | -3.7 (inactive) | -0.771 (inactive) | -0.923 (inactive)
15 | C[C@@H](OCc1ccccc1)C1NC(=O)[C@@]23C(=O)N[C@@H](Cc4ccccc4)C2[C@H](C)[C@@]2(C)O[C@H]2C3/C=C/C/C=C\CNC(=O)CNC1=O (stereo partly drawn) | -0.816 | -0.303 (inactive) | -0.555 (inactive) | -0.402 (inactive) | 0.662 (inactive) | -0.509 (inactive) | 0.0899 (inactive) | -0.754 (inactive) | -0.724 | -0.0351 | -0.153 (inactive) | -0.796 | -0.748 | -7.11 (inactive) | 0.631 (inactive) | 0.734 (inactive)
16 | O=C1OCCC=C[C@H]2OC34C=CCN(c5ccc(Cl)cc5)C(=O)[C@H]3N(CCCCCO)C(=O)[C@@H]4C12 (stereo partly drawn) | 1.25 | -0.508 (inactive) | 0.89 (inactive) | -0.417 (inactive) | -0.525 (inactive) | -0.429 (inactive) | 1.68 (inactive) | 1.83 (inactive) | 0.599 | 0.23 | 0.445 (inactive) | -0.342 | 0.684 | -5.82 (inactive) | 0.578 (inactive) | 0.434 (inactive)
17 | CN(C)CCCNC(=O)[C@@]1(C)c2ccccc2C(=O)N(Cc2cc(C(F)(F)F)cc(C(F)(F)F)c2)[C@H]1c1ccc(CO)cc1 | -1.19 | -0.808 (inactive) | -0.244 (inactive) | 0.779 (inactive) | 1.98 (inactive) | 0.874 (inactive) | 0.365 (inactive) | -1.39 (inactive) | -0.0867 | -0.239 | 0.23 (inactive) | -0.987 | -1.27 | -2.7 (inactive) | -0.0172 (inactive) | -0.0753 (inactive)
18 | COCCOC(=O)N1C(=O)[C@@]2(c3cc(C#CC4=CCCCC4)ccc31)[C@H](c1ccc(O)cc1)N1[C@H](c3ccccc3)[C@H](c3ccccc3)OC(=O)[C@H]1[C@@H]2C(=O)Nc1nc2ccccc2s1 | -0.477 | 0.175 (inactive) | 0.0007 (inactive) | -0.399 (inactive) | 1.44 (inactive) | 0.297 (inactive) | -0.61 (inactive) | 0.0717 (inactive) | -0.0867 | 0.0114 | 0.863 (inactive) | 0.843 | -1.32 | 1.05 (inactive) | 0.0256 (inactive) | 0.125 (inactive)
